From PubChem BioAssay
Calls of active or inactive are those of the source. Unless noted, no rule for the calls is given here.

Assays:
[1] = test system: Wnt5a (protein binding on small-molecule microarray); test: small molecules binding Wnt5a protein – biophysical, small-molecule microarray, 635/667 nm fluorescence, primary screen (AID 1142); conditions: 635 nm fluorescence, higher = more signal;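 also: fluorescence read at 667 nm with signal to noise per printed feature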
[2] = ATP-based viability of Huh7 replicon cells – cell-based, CellTiter-Glo luminescence, basal, 48 h, cytotoxicity control for HCV replication inhibitor project, primary screen (AID 1143); conditions: higher = more signal, called active from +8 up or from −8 down;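 also: Huh7 hepatoma cells carrying a hepatitis C replication reporter with no stimulus; test concentration not given here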
[3] = Pseudomonas biofilm growth suppression – PAO1 strain, BacTiter-Glo luminescence, LB-PBS, primary screen (AID 1144); conditions: P. aeruginosa PAO1 biofilm, 12 h, higher = more signal
[4] = basal CRE-LacZ reporter activity in PC12 – cell-based, unstimulated, primary screen (AID 1145); conditions: no forskolin, luminescence, 4.5 h, higher = more signal, called active from +8 up or from −8 down
[5] = forskolin-driven CRE-LacZ activity in PC12 – cell-based, CRE-LacZ reporter, forskolin-stimulated, primary screen (AID 1146); conditions: luminescence, 4.5 h, higher = more signal, called active from +8 up or from −8 down;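 also: PC12 cells with 6xCRE LacZ reporter stimulated by forskolin 10 µM; beta-galactosidase reporter signal reflecting CREB driven transcription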
[6] = target: Streptavidin (Streptomyces avidinii) (UniProt P22629); test: compounds binding control protein streptavidin – biophysical, small-molecule microarray, 635/667 nm fluorescence, artefact control for SMM compound annotation, primary screen (AID 1147); conditions: higher = more signal;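 also: signal reflects streptavidin binding to arrayed compounds as a control protein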
Streptavidin (Streptomyces avidinii), sequence (P22629 whole entry, looked up): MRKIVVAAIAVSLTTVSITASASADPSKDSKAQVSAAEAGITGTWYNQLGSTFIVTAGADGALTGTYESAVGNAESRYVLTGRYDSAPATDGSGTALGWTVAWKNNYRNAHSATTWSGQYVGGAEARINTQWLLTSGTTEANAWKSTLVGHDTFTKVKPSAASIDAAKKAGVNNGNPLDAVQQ

[7] = probe aInhba binding on compound microarray – biochemical, small-molecule microarray, 635/667 nm fluorescence, primary screen (AID 1148); conditions: higher = more signal;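 also: score merges 667nm spot fluorescence with signal-to-noise for antibody binding to printed compounds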
[8] = target: Torsin-1A (Homo sapiens) (UniProt O14656); test: TOR1A wild-type binding on microarray – cell lysate, small-molecule microarray, lysate, 635/667 nm, primary screen (AID 1149); conditions: COS7 hTOR1A-WT lysate, 635 nm fluorescence, higher = more signal
Torsin-1A (Homo sapiens), sequence (O14656 whole entry, looked up): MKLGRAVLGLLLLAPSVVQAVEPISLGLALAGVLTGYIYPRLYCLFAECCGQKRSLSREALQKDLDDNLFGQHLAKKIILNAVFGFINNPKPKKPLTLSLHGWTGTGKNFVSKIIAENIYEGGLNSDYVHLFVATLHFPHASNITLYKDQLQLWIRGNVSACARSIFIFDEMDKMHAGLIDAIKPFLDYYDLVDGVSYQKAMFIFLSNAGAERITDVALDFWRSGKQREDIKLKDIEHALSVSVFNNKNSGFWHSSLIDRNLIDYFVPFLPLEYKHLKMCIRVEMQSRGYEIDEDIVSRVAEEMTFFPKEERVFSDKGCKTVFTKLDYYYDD

[9] = target: Torsin-1A (Homo sapiens) (UniProt O14656); test: torsin A mutant lysate binding on microarrays – cell lysate, small-molecule microarray, COS7 lysate, 635/667 nm fluorescence, primary screen (AID 1150); conditions: COS7 hTOR1A mutant lysate, 635 nm fluorescence, higher = more signal;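 also: score pools 667 nm emission and signal to noise measuring lysate protein binding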
[10] = test system: Sonic hedgehog protein (Shh); test: Sonic hedgehog microarray binding compounds – biochemical, small-molecule microarray, 635/667 nm fluorescence, primary screen (AID 1151); conditions: 635 nm fluorescence, higher = more signal;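 also: Shh protein binding to compounds spotted on small-molecule microarray slides; score combines spot fluorescence intensity with signal-to-noise across triplicate slides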
[11] = optical density shifts of acrAB sulA E. coli – strain DRC41, OD650, 48 h, E. coli filamentation inducer project, primary screen (AID 1152); conditions: higher = more signal, called active from +8 up or from −8 down;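 also: E. coli MC1000 strain DRC41 lacking acrAB efflux pump and sulA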
[12] = probe aLefty1 binding on compound microarray – biochemical, small-molecule microarray, 635/667 nm fluorescence, primary screen (AID 1153); conditions: higher = more signal;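 also: score merges spot fluorescence with signal-to-noise ratio from the scanned slide images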
[13] = plasmodial surface anion channel blockers, osmotic lysis – cell-based, P. falciparum Indochina, OD700, 1 h, primary screen (AID 1154); conditions: P. falciparum Indochina infected RBC osmotic lysis, higher = more signal, called active from +8 up or from −8 down
[14] = plasmodial surface anion channel blockers, osmotic lysis – cell-based, P. falciparum Indochina, OD700, 2 h, primary screen (AID 1155);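 also: lysis reports solute entry through the parasite surface anion channel PSAC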; conditions: P. falciparum Indochina infected erythrocytes, higher = more signal, called active from +8 up or from −8 down
[15] = changes in parasitized red cell lysis, either direction – P. falciparum Indochina, OD700, 3 h, PSAC antagonist project, primary screen (AID 1156); conditions: P. falciparum-infected erythrocytes, osmotic lysis, higher = more signal, called active from +8 up or from −8 down
[16] = plasmodial surface anion channel blockers, osmotic lysis – cell-based, P. falciparum Indochina, OD700, 18 h, primary screen (AID 1157); conditions: P. falciparum Indochina infected erythrocytes, osmotic lysis OD700, 18 h; higher = more signal, called active from +8 up or from −8 down
[17] = S6 kinase pathway phospho-S6 level changes – cell-based, A549, cytoblot, luminescence, serum-stimulated, primary screen (AID 1158); conditions: 5 h, higher = more signal;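 also: serum-stimulated A549 lung adenocarcinoma cells; signal is phosphorylated S6 detected by cytoblot immunostaining with HRP secondary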
[18] = target: NADPH oxidase 2 (Homo sapiens) (UniProt P04839); test: compounds shifting NOX2 Amplex Red fluorescence – cell-based, HEK293-NOX2, PMA-stimulated, NOX inhibitor project, primary screen (AID 1159); conditions: 45 min, higher = more signal, called active from +8 up or from −8 down; also: test concentration not given here
NADPH oxidase 2 (Homo sapiens), sequence (P04839 whole entry, looked up): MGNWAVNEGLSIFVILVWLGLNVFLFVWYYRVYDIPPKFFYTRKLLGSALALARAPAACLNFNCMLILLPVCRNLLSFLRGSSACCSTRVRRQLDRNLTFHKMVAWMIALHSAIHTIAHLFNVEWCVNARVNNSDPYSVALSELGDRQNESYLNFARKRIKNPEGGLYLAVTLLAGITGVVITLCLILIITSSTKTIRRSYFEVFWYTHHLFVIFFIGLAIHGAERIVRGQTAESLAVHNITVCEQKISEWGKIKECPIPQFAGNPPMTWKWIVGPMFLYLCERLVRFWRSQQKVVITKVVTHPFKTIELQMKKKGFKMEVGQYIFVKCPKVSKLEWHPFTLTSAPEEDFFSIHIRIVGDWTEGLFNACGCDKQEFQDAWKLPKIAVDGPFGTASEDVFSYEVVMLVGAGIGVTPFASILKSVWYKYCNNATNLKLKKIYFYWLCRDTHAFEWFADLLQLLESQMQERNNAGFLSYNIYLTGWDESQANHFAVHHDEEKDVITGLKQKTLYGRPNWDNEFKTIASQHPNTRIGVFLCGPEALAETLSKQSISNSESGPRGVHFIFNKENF

[19] = target: NADPH oxidase 4 (Homo sapiens) (UniProt Q9NPH5); test: compounds shifting NOX4 Amplex Red fluorescence – cell-based, HEK293-NOX4, tetracycline-induced, NOX inhibitor project, primary screen (AID 1160); conditions: HEK293-NOX4, Amplex Red H2O2 fluorescence, 45 min; higher = more signal, called active from +8 up or from −8 down
NADPH oxidase 4 (Homo sapiens), sequence (Q9NPH5 whole entry, looked up): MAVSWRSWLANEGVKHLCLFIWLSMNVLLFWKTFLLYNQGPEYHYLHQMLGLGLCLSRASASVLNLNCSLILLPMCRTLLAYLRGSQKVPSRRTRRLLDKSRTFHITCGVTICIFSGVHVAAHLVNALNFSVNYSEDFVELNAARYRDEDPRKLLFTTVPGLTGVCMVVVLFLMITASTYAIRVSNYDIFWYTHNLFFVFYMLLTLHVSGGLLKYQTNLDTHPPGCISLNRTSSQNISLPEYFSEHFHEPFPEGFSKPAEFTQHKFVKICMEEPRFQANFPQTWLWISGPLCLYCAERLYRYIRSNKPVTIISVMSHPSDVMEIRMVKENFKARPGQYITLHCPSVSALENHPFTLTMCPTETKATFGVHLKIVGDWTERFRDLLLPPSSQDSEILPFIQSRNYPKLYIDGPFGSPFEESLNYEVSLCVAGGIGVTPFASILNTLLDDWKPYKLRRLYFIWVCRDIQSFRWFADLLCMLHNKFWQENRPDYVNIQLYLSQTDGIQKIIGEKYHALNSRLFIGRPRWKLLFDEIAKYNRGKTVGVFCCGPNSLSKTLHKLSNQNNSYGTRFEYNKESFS

[20] = target: NADPH oxidase 5 (Homo sapiens) (UniProt Q96PH1); test: compounds shifting NOX5 Amplex Red fluorescence – cell-based, HEK293-NOX5, NOX inhibitor project, primary screen (AID 1161); conditions: HEK293-NOX5, ionomycin, 45 min, higher = more signal
NADPH oxidase 5 (Homo sapiens), sequence (Q96PH1 whole entry, looked up): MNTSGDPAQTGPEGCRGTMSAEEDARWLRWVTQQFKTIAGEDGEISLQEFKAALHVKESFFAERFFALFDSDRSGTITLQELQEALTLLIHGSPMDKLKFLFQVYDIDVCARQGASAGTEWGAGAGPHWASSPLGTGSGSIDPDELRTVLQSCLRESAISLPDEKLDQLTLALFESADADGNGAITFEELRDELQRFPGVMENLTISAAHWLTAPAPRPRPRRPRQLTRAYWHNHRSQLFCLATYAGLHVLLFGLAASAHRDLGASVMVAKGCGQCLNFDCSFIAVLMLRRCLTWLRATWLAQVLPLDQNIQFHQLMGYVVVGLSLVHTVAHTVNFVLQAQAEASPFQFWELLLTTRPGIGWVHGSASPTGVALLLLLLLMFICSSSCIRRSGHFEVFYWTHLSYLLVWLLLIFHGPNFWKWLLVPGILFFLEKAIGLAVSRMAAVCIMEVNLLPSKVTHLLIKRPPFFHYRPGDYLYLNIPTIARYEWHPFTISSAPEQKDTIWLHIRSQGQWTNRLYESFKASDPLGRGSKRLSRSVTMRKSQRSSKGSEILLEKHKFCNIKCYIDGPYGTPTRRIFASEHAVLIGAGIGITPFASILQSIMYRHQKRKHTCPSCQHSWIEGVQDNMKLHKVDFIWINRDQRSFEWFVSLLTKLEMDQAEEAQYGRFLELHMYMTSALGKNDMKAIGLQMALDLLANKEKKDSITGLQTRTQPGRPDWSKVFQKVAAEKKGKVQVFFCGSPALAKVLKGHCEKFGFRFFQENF

Compound | composite z-score [1] | z-score [2] | z-score [3] | z-score [4] | z-score [5] | composite z-score [6] | composite z-score [7] | composite z-score [8] | composite z-score [9] | composite z-score [10] | z-score [11] | composite z-score [12] | z-score [13] | z-score [14] | z-score [15] | z-score [16] | z-score [17] | z-score [18] | z-score [19] | z-score [20]
C=C[C@@H](COC(C)=O)N(C(=O)OC(C)(C)C)S(=O)(=O)c1ccc(Br)cc1 | 0.423 | -0.284 (inactive) | 1.01 (inactive) | 0.391 (inactive) | -0.739 (inactive) | 0.802 | -0.231 | 0.814 | 0.559 | 2.16 | 0.336 (inactive) | -0.105 | 0.478 (inactive) | -0.145 (inactive) | 0.14 (inactive) | 0.0566 (inactive) | -0.178 | -1.47 (inactive) | -0.744 (inactive) | -1.23
COc1ccc(NC(=O)O[C@H]2[C@H](OC(=O)Nc3ccccc3)[C@@H](OC(=O)Nc3ccccc3)[C@@H](OC)O[C@@H]2CO)cc1 | 1.48 | -4.91 (inactive) | -1.81 (inactive) | 0.895 (inactive) | -1.52 (inactive) | 0.0017 | 0.0342 | 0.66 | 1.26 | 1.17 | -0.302 (inactive) | 0.113 | 4.49 (inactive) | 0.463 (inactive) | 0.316 (inactive) | 0.373 (inactive) | 0.256 | -7.53 (inactive) | -0.713 (inactive) | -2.43
O=C1C2C=CC(C(O)c3ccc(Br)cc3)N(Nc3ccccc3F)C2C(=O)N1c1ccccc1 (stereo not given) | -0.0758 | -2.94 (inactive) | -1.76 (inactive) | -1.02 (inactive) | -0.0733 (inactive) | 0.738 | -0.204 | -0.423 | -0.0946 | -0.481 | 0.894 (inactive) | -0.192 | 3.67 (inactive) | -0.0291 (inactive) | -0.834 (inactive) | -1.01 (inactive) | 0.79 | -1.35 (inactive) | -2.56 (inactive) | -0.774
CN1C(=O)C2C=CC(C(O)COCc3ccccc3)N(N(c3ccccc3)c3ccccc3)C2C1=O (stereo not given) | 0.124 | -0.423 (inactive) | -0.761 (inactive) | -0.326 (inactive) | -0.637 (inactive) | 0.369 | 0.0464 | 0.346 | 0.231 | -0.386 | -0.339 (inactive) | 0.479 | 3.65 (inactive) | 1.49 (inactive) | 0.361 (inactive) | 1.07 (inactive) | -0.849 | 1.58 (inactive) | -4.42 (inactive) | 0.262
C=CC[C@@]1(C(=O)N2CCOCC2)N=C(c2ccc(OCCCO)cc2)O[C@@H]1c1ccccc1CN=[N+]=[N-] | 0.935 | -2.2 (inactive) | 0.887 (inactive) | 0.204 (inactive) | -0.818 (inactive) | 1.28 | 0.305 | 0.495 | 1.46 | 0.0134 | -0.124 (inactive) | 0.789 | 21.5 (active) | 4.83 (inactive) | 1.61 (inactive) | 0.986 (inactive) | 0.36 | -0.305 (inactive) | 0.645 (inactive) | -1.07
C=CCC(OC(C)=O)[C@@H]1[C@@H](N(Cc2cccc3ccccc23)C(=O)c2cccc3ccccc23)c2cc(OCCCO)ccc2N1C(=O)c1ccc(-c2ccccc2)cc1 (stereo not given in full) | -0.0964 | -1.56 (inactive) | 1.21 (inactive) | -0.113 (inactive) | 1.24 (inactive) | 0.116 | 0.0543 | -0.104 | 0.292 | 0.556 | -0.929 (inactive) | -0.106 | -0.17 (inactive) | 0.526 (inactive) | 0.0426 (inactive) | 0.361 (inactive) | 0.684 | -0.677 (inactive) | 0.104 (inactive) | -2.47
O=C1O[C@H](c2ccccc2)[C@H](c2ccccc2)N2[C@H]1[C@@H](C(=O)O)[C@]1(C(=O)Nc3ccc(C#CC4=CCCCC4)cc31)[C@H]2c1ccc(O)cc1 | 0.423 | -0.53 (inactive) | 0.608 (inactive) | 1.72 (inactive) | 0.945 (inactive) | -0.0343 | -0.157 | -0.107 | 0.298 | 1.22 | -1.14 (inactive) | -0.242 | -2.37 (inactive) | -0.921 (inactive) | -10.4 (active) | -0.451 (inactive) | -0.497 | 1.62 (inactive) | -3.15 (inactive) | -0.32
C=CCC(OC(C)=O)[C@@H]1[C@@H](N(Cc2cccc3ccccc23)C(=O)Cc2ccc(OC)cc2)c2cc(OCCCO)ccc2N1C(=O)c1ccc2ccccc2n1 (stereo not given in full) | 0.216 | -2.08 (inactive) | -0.253 (inactive) | -0.374 (inactive) | 1.3 (inactive) | 1.05 | 0.0569 | -0.512 | 0.0537 | 0.524 | -0.899 (inactive) | 0.164 | 2.1 (inactive) | 0.786 (inactive) | 0.714 (inactive) | 0.385 (inactive) | 0.135 | -1.4 (inactive) | -0.588 (inactive) | -1.25
CCOc1cc(C(O)C2C=CC3C(=O)N(c4ccccc4)C(=O)C3N2Nc2ccc(C#N)cc2)ccc1O (stereo not given) | -0.162 | 0.423 (inactive) | -0.485 (inactive) | -0.525 (inactive) | 0.201 (inactive) | 0.999 | 0.288 | 0.258 | 0.115 | -0.373 | -1.17 (inactive) | 0.302 | 16.3 (active) | 2.72 (inactive) | 0.743 (inactive) | 1.27 (inactive) | -1.03 | -2.87 (inactive) | -5.02 (inactive) | -4.31
